High-throughput results deposited in PubChem BioAssay by National Center for Advancing Translational Sciences (NCATS).
In the library only some 0.9% were active in any assay of this set; here they are far more common.
RECQ1 helicase = qHTS Assay for Inhibitors of RecQ-Like Dna Helicase 1 (RECQ1); ATP-dependent DNA helicase Q1 (Homo sapiens), P46063; RECQ1 DNA unwinding, red fluorescence kinetic read; Potency, µM (titrated, usually from 57.3 µM), without a hit: at the top dose activity, negative = inhibition, most hits filed as inhibitors; actives 0.54% (n = 240,000);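 further: plate controls were vehicle for no effect and no enzyme for full effect; nearly all actives have a fitted effect of over 30% in size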
Target sequence (P46063 whole entry, looked up): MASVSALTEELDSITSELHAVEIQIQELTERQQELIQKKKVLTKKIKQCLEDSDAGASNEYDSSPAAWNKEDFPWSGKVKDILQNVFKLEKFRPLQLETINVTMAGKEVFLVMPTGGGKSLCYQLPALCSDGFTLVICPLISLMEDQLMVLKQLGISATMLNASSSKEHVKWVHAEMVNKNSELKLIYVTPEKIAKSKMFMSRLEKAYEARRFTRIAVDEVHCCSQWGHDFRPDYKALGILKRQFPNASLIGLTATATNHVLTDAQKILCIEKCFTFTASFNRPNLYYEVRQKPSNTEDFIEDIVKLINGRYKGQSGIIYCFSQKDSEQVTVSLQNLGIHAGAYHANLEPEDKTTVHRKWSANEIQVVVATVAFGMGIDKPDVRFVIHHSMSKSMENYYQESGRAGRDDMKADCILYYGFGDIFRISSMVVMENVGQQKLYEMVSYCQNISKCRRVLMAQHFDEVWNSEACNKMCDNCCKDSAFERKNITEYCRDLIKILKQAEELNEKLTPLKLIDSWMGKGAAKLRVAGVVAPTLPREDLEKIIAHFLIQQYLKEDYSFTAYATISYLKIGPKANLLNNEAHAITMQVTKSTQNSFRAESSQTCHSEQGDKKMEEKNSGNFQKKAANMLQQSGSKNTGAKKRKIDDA
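RECQ1T1 50 nM; forked duplex (20 bp + 30-nt ss tails) 200 nM, ATP 2 mM final; pH 8.0, 2 mM MgCl2, 2.5 ug/ml poly(dI-dC); 15 min compound preincubation; discontinuous kinetic read over 2 h at RT.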
GCN5L2 inh = qHTS Assay for Inhibitors of GCN5L2. Histone acetyltransferase KAT2A (Homo sapiens), Q92830. GCN5L2 HAT assay, ThioGlo1 CoA-SH fluorescence. Potency, µM (titrated, usually from 58.9 µM), inactives show top-dose activity change, negative = inhibition, usual class: inhibitors. actives 0.21% (n = 390,000). AID 504327, 2011
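Titration-based screen in which CoA formation is detected via maleimide probe ThioGlo1 (50uM) turning fluorescent on thiol reaction; substrates H3(1-25) 75uM and acetyl-CoA 70uM, GCN5L2 20nM, 20 min incubation at room temperature.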
TDP1 inh = qHTS Assay for Inhibitors of Tyrosyl-DNA Phosphodiesterase (TDP1); Tyrosyl-DNA phosphodiesterase 1 (Homo sapiens), Q9NUW8; recombinant TDP1, AlphaScreen DNA substrate cleavage; Potency, µM (titrated, usually from 130 µM), inactives show top-dose activity change, negative = inhibition, actives largely listed as inhibitors; actives 0.28% (n = 350,000); AID 485290, 2010; further: nearly all actives have a fitted effect of over 40% in size
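Signal: AlphaScreen proximity between streptavidin donor and anti-FITC acceptor beads on intact substrate. Reaction: Tdp1 1 nM, substrate 15 nM final, 5 min RT after 15 min compound preincubation.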
BLM helicase inh = qHTS Assay for Inhibitors of Bloom's syndrome helicase (BLM); RecQ-like DNA helicase BLM (Homo sapiens), P54132; recombinant BLM DNA unwinding, fluorescence dequenching; Potency, µM (doses to about 56.1 µM), for the others: at the highest dose activity change, negative = inhibition, usual class: inhibitors; actives 0.2% (n = 350,000);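 further: plate controls were vehicle for no effect and no enzyme for full effect; nearly all actives have a fitted effect of over 35% in size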
Lamin A splicing = qHTS Assay for Modulators of Lamin A Splicing; Potency, µM (series often up to 46.1 µM), for inactives: at the highest dose ratio change, negative = inhibition, actives largely listed as inhibitors; AID 1487, 2009; HeLa LMNA splicing GFP/RFP minigene ratio, 48 h; actives 0.01% (n = 200,000); active means well fitted inhibition curve with a large enough effect in the signal ratio, with a control signal flat, not every such curve was filed as active; inconclusive means small, poorly fitted or top-dose-only effect, or effect the other way, or a change in a side signal; the % refers to the signal ratio
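S3 HeLa cells stably expressing lamin A-EGFP splicing minigene plus DsRed2, 600 cells/well, 48 h compound exposure at 37C. Laser-scanning cytometry; analysed as GFP (500-530 nm)/RFP (575-640 nm) total intensity ratio; 0.5% DMSO vehicle.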
APE1 inh-1 = qHTS Assay for Inhibitors of the Human Apurinic/apyrimidinic Endonuclease 1 (APE1); AID 2517, 2012; recombinant APE1, TAMRA/BHQ-2 abasic DNA cleavage fluorescence; actives 0.35% (n = 350,000); Potency, µM (titrated, usually from 65.8 µM), for the others: top-dose activity change, negative = inhibition, actives largely listed as inhibitors; DNA repair nuclease/redox regulator APEX1 (Homo sapiens), P27695;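 further: plate controls were vehicle for no effect and reference inhibitor for full effect; nearly all actives have a fitted effect of over 55% in size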
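Endonuclease cleavage of a quenched abasic-site DNA duplex (50 nM) by APE1 (0.75 nM) was tracked by TAMRA dequenching. Compounds were preincubated with enzyme 15 min at room temperature; data normalized to buffer-only and DMSO wells plus NSC13755 control.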
DNA dye displace = Counterscreen for APE1 Inhibitors: Fluorescent Dye Displacement Assay. shares compounds with APE1 inh-1. DNA fluorescent dye displacement counterscreen, fluorescence. Potency, µM (top dose mostly 28.5 µM), for the others: at the top dose activity change, negative = inhibition, actives largely listed as inhibitors. actives 7% (n = 480). AID 2564, 2010;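 further: loss of thiazole orange fluorescence as the dye is displaced from duplex DNA; 0% = ThO with dsDNA and no compound and -100% = ThO without dsDNA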
EndoIV counter = Counterscreen for APE1 Inhibitors: qHTS Assay for Inhibitors of Endonuclease IV | Potency, µM (series often up to 27.1 µM), for inactives: at the highest dose activity change, negative = inhibition, hits mostly inhibitors | E. coli Endo IV, fluorogenic AP-site DNA cleavage | actives 4% (n = 560) | AID 2565, 2010 | shares compounds with APE1 inh-1;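 further: plate controls were uninhibited enzyme wells for no effect and no enzyme buffer wells for full effect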
APE1 inh-2 = Confirmation qHTS Assay for Inhibitors of the Human Apurinic/apyrimidinic Endonuclease 1 (APE1); shares compounds with APE1 inh-1; purified APE1, fluorogenic abasic-site DNA cleavage; Potency, µM (top dose mostly 57.1 µM), inactives show at the highest dose activity change, negative = inhibition, hits mostly inhibitors; actives 44% (n = 750); further: nearly all actives have a fitted effect of over 30% in size
APE1 FP inh = qHTS FP-Based Assay for Inhibitors of the Human Apurinic/apyrimidinic Endonuclease 1 (APE1); actives 7% (n = 480); Potency, µM (doses to about 28.5 µM), for the others: top-dose activity, negative = inhibition, hits mostly inhibitors; shares compounds with APE1 inh-1; APE1 binding to TAMRA-labelled double-stranded DNA, fluorescence polarization displacement; AID 2573, 2010
Starred values were filed as active, the others as inactive; i = inactive; ? = inconclusive; nt = not tested or not shown; [ ] = remark or other dose. Unless noted, the call rests on the fitted dose curve; in most records, active means well fitted curve in the direction sought with a large enough effect; inconclusive means small, poorly fitted or top-dose-only effect, or another doubt; inactive means no such curve, though single readings can be large; an effect the other way counts as inactive or inconclusive. Unless noted, on the % scale 0 is the no-effect control and ±100 the full control effect; potency means the concentration at half of the fitted maximal effect.

SMILES	RECQ1 helicase	GCN5L2 inh	TDP1 inh	BLM helicase inh	Lamin A splicing	APE1 inh-1	APE1 inh-2	others
O=S(=O)(c1ccc2c(c1)OCCO2)N1CCN(S(=O)(=O)c2ccc3c(c2)OCCO3)CC1	nt	-6%	0%	nt	nt	-4%	nt
O=c1c2ccccc2nc(COc2ccccc2)n1/N=C/c1ccc(O)c(O)c1	28µM*	-5%	6%	-26%	nt	?	?	DNA dye displace=?;EndoIV counter=51%;APE1 FP inh=7%
Nc1ccc2nc(-c3ccc(-c4nc5ccc(N)cc5[nH]4)cc3)[nH]c2c1	nt	-16%	nt	-20%	nt	-41%	nt
Cc1ccccc1-c1nc2c(=O)n(C)c(=O)nc-2n(C)n1	nt	nt	2%	nt	nt	nt	nt
CC(C)(CCCCCCCCCCC(C)(C)CC(=O)O)CC(=O)O	-2%	?	17%	-6%	nt	-3%	nt
Cn1cc(C2=C(c3ccc(Cl)cc3Cl)C(=O)NC2=O)c2ccccc21	?	?	1%	-4%	?	?	25µM*	EndoIV counter=-9%[57.1 µM]
CCC1(c2ccccc2)NC(=O)NC1=O (configuration not stated)	-14%	-7%	6%	3%	nt	6%	nt
CN=c1scc(-c2ccccc2F)n1/N=C/c1ccc[nH]1	i	-10%	5%	-7%	10%[46 µM]	35µM*	?	DNA dye displace=17%;EndoIV counter=6%;APE1 FP inh=-34%
O=C(CSc1nc(NS(=O)(=O)c2ccccc2)cc(=O)[nH]1)Nc1ccc(Cl)cc1	-1%	-18%	7.1µM*	?	19%[9.22 µM]	-4%	-16%
O=c1c2cc(O)c(O)cc2oc2cc(O)c(C3OC(CO)C(O)C(O)C3O)c(O)c12 (configuration not stated)	-26%	-14%	13%	4%	nt	2.4µM*	7.1µM*	DNA dye displace=38%[57.1 µM];EndoIV counter=70%[57.1 µM];APE1 FP inh=6%[57.1 µM]
C[C@H](CC[C@@H]1OC1(C)C)C1CC[C@H]2[C@@H]3CC=C4C[C@@H](O)CC[C@]4(C)[C@H]3CC[C@]12C (some centres not stated)	i	-19%	1%	nt	nt	3%	nt
